Sm TGR block – S. mansoni TGR enzyme inhibition | Potency, µM (titrated, usually from 114 µM), for the others: top-dose activity change, negative = inhibition, hits mostly inhibitors | Q962Y6 | purified TGR, DTNB reduction, TNB absorbance 405 nm | 3% of 360,000 active; note: potency is the fitted concentration of half-maximal effect; nearly all actives have a fitted effect of over 60% in size
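First, TGR (20 nM dispensed) and NADPH were mixed with compound. Second, a 15 min room-temperature incubation followed. Third, further NADPH and then DTNB were added to start the reaction. Finally, TNB absorbance was monitored kinetically.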
HCMV antiviral – blocks human cytomegalovirus replication; 4.5% of 410,000 active; activity change, negative = inhibition, % at 57.5 µM; HFF cells, HCMV-luciferase reporter, 72 h; active compounds read low; AID 1259415; in the data active = activity change below about -60%; inconclusive = no clear call, values can overlap the other calls; inactive = above about -39%
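Cell-based, HFFs, 1000 cells/well, 16 h 37C; cpds in DMSO + HCMV-luc, MOI 1 PFU/cell; 72 h 37C; OneGlo luminescence after 5 min RT; norm. to buffer vs Salinomycin 10uM.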
Pf growth 96h – P. falciparum growth inhibition at 96 hours; P. falciparum luciferase reporter growth, 96 h; Potency, µM (highest dose often 28.7 µM), without a hit: top-dose activity change, negative = inhibition, usual class: inhibitors; 6.9% of 320,000 active; AID 504834; note: potency is the fitted concentration of half-maximal effect
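Delayed-death screen, second-generation endpoint: infected erythrocytes, 2% hematocrit, 0.05% parasitemia final; 96 hours at 37 C, 5% CO2; luciferase detection reagent; luminescence decrease equals reduced growth.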
Giardia FBPA inh-1 – inhibitors of Giardia lamblia fructose-1,6-bisphosphate aldolase; A8B2U2; purified Giardia FBPA; 0.71% of 290,000 active; AID 2451; Potency, µM (top dose mostly 59.6 µM), for the others: at the top dose activity, negative = inhibition, hits mostly inhibitors; note: potency is the fitted concentration of half-maximal effect; nearly all actives have a fitted effect of over 55% in size
Target sequence (A8B2U2 whole entry, looked up): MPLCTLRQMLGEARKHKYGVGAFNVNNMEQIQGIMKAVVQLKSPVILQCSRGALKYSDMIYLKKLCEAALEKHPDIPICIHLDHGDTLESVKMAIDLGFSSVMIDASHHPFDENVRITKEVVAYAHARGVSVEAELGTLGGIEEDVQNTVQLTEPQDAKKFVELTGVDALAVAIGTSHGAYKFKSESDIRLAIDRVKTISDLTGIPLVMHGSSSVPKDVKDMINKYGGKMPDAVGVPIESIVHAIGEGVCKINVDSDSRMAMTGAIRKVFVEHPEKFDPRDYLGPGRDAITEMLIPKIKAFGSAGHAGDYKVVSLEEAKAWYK
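Giardia FBPA (40 nM reagent) was preincubated 10 min at RT with compound (up to 57.5 uM final), then substrate plus GAPDH/TPI/NAD/arsenate coupling system with diaphorase/resazurin was added; resorufin fluorescence (525/598 nm) was read after 20 min.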
Pf growth 48h – P. falciparum growth inhibition at 48 hours (one generation); P. falciparum luciferase growth in erythrocytes, 48 h; Potency, µM (series often up to 28.7 µM), without a hit: at the top dose activity change, negative = inhibition, actives largely listed as inhibitors; 5.9% of 310,000 active; note: potency is the fitted concentration of half-maximal effect
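Growth was read as firefly luciferase luminescence after a 48 h, 37 C, 5% CO2 exposure of compounds to reporter-bearing P. falciparum cultures (0.1% parasitemia, 2% hematocrit final) in Albumax-supplemented RPMI 1640.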
Giardia growth – inhibitors of Giardia lamblia growth. 5% of 1,500 active. Giardia lamblia trophozoite growth inhibition. Potency, µM (doses to about 57.5 µM), without a hit: at the top dose activity change, negative = inhibition, usual class: inhibitors. shares compounds with Giardia FBPA inh-1. AID 2785;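 note: potency is the fitted concentration of half-maximal effect; trophozoites exposed to compound for 48 h at 37 °C; nearly all actives have a fitted effect of over 70% in size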
Mammalian tox – mammalian cytotoxicity of Giardia aldolase inhibitor hits | AID 2786 | 4% of 1,500 active | mammalian cell viability counter-screen, qHTS | Potency, µM (top dose mostly 57.5 µM), without a hit: at the top dose viability change, negative = toxicity, most hits filed as inhibitors | shares compounds with Giardia FBPA inh-1;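 note: Chinese hamster ovary cells used as mammalian cytotoxicity surrogate; viability measured as cellular ATP by luminescence; potency is the fitted concentration of half-maximal effect; compound exposure lasted 48 h before reading; nearly all actives have a fitted effect of over 60% in size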
Giardia FBPA inh-2 – confirmation of Giardia fructose-bisphosphate aldolase inhibitors. shares compounds with Giardia FBPA inh-1. Potency, µM (top dose mostly 57.5 µM), without a hit: at the highest dose activity change, negative = inhibition, usual class: inhibitors. purified Giardia aldolase enzyme activity, qHTS. 5% of 1,500 active; note: potency is the fitted concentration of half-maximal effect; nearly all actives have a fitted effect of over 45% in size
Rabbit aldolase – blocks rabbit muscle aldolase in Giardia aldolase selectivity test | shares compounds with Giardia FBPA inh-1 | 4% of 1,500 active | Rabbit muscle FBPA enzyme inhibition, selectivity counter-screen | Potency, µM (top dose mostly 57.5 µM), without a hit: at the highest dose activity, negative = inhibition, usual class: inhibitors; note: potency is the fitted concentration of half-maximal effect; nearly all actives have a fitted effect of over 60% in size
Target sequence (P00883 whole entry, looked up): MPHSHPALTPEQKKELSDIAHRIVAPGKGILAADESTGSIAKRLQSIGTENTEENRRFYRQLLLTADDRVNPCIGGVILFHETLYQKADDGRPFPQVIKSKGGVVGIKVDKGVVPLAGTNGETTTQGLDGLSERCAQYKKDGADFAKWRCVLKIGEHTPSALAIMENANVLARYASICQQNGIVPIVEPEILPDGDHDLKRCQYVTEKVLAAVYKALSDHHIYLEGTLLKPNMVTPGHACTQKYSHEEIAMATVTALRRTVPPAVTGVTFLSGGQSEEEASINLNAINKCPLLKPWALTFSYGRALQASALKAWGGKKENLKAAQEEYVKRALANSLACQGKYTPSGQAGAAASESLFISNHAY
GAPDH counter – counter-screen for Giardia aldolase inhibitors: GAPDH coupling enzyme; shares compounds with Giardia FBPA inh-1; GAPDH coupling enzyme counterscreen, biochemical, qHTS; Potency, µM (top dose mostly 57.5 µM), for the others: at the top dose activity change, negative = inhibition, most hits filed as inhibitors; 6% of 1,500 active; AID 2795; note: potency is the fitted concentration of half-maximal effect; nearly all actives have a fitted effect of over 55% in size
Starred values were filed as active, the others as inactive; i = inactive; ? = inconclusive; . = no result given; [ ] = remark or other dose. Most compounds without a hit are left out; they make up all but 14% or so of the library. Unless noted, calls come from the whole dose curve; as a rule, active = well fitted curve in the direction sought with a large enough effect; inconclusive = small, poorly fitted or top-dose-only effect, or another doubt; inactive = no such curve, though single readings can be large; an effect the other way counts as inactive or inconclusive. % is set by controls: 0 for no effect and ±100 for the full control effect.

SMILES	Sm TGR block	HCMV antiviral	Pf growth 96h	Giardia FBPA inh-1	Pf growth 48h	Giardia growth	Mammalian tox	Giardia FBPA inh-2	Rabbit aldolase	GAPDH counter
COc1ccc(Br)cc1CN1CCN(C(=O)c2ccc(F)cc2)CC1	-7%	-19	27%	16µM*	12%	4%	-11%	5%	12%	-7%
Cc1cc(C)nc(N/N=C/c2ccc(Cl)cc2)n1	5%	-29	-9%	11µM*	-6%	-23%	5%	3%	2%	-5%
COc1ccc(NC(=S)N(CCCN2CCOCC2)C(C)c2cc3cccc(OC)c3o2)cc1 (centres undefined)	2%	1	?	11µM*	?	?	0%	-2%	2%	5%
COc1cccc(C(=O)/C=C/Nc2ccc(S(=O)(=O)Nc3cccc(C(C)=O)c3)cc2)c1	-2%	-35	?	2%	-73%	.	.	.	.	.
CC[C@H](C)[C@H]1CNC(=O)C(=O)N1CC1CCN(CC2CCC(C)CC2)CC1 (some centres undefined)	.	-19	.	.	.	.	.	.	.	.
O=C(NCc1ccccc1)C(c1cc2ccccc2o1)n1c(=O)c(-c2ccccc2)nc2ccccc21 (centres undefined)	.	14	.	.	.	.	.	.	.	.
Cc1cc(C)n2c(=S)[nH]nc2n1	-34%	0	0%[5.75 µM]	2.2µM*	10%	-5%[38.3 µM]	3%	-1%	?	-19%
Cc1[nH]n(-c2ccccc2)c(=O)c1/C=N/Nc1nncc(-c2ccccc2)n1	-15%	-99*	0.59µM*	7.9µM*	0.41µM*	?	20µM*	-16%	-3%	-8%
COC(=O)c1ccc(CC(=O)c2c(C)cc(O)cc2O)o1	22µM*	?	-11%	16µM*	-1%	-16%	6%	16µM*	40µM*	?
O=[N+]([O-])c1ccccc1S(=O)(=O)N1CCN(Cc2ccsc2)CC1	-5%	6	-7%	20µM*	-19%	-17%	0%	-4%	-1%	3%
C[C@]12CCC(=O)C=C1CC[C@@H]1[C@@H]2[C@@H](O)C[C@]2(C=O)[C@@H](C(=O)CO)CC[C@@H]12	-6%	-16	28%	.	-26%	.	.	.	.	.
CC(C)c1ccc(/C=N/N2CCCCC2)cc1	5%	-70*	6%	14µM*	77%	-15%[10.4 µM]	-1%	-8%	-5%	-6%
c1ccc2oc(-c3ccn[nH]3)cc2c1	27%	13	83%	-7%	111%	.	.	.	.	.
N#Cc1c(NC(=O)c2ccc(Br)o2)n(-c2ccccc2)c2nc3ccccc3nc12	?	-24	11%	?	17%	.	.	.	.	.
CN1CCN(c2nccc3[nH]c(-c4ccccc4Cl)nc23)CC1	.	-5	.	.	.	.	.	.	.	.
COc1ccccc1N/N=C/c1c(CO)cnc(C)c1O	1%	47	18%	-11%	-5%	.	.	.	.	.
COCCN(CC1CCCN(C2Cc3ccccc3C2)C1)C(=O)c1ccc(C(C)=O)cc1 (centres undefined)	?	-16	49%	-2%	?	.	.	.	.	.
CC(C)(C)c1cc(Cl)ccc1OCCn1ccnc1	6%	-26	?	18µM*	5.9µM*	5%	12%	-11%	0%	-21%
CCNC(=S)NS(=O)(=O)c1ccc(Cl)cc1	-17%	-8	43%	7.1µM*	11%	25%	-3%	5%	1%	10%
Cc1ccc(C(C)C)c(OCC(=O)NN=C(CCl)CCl)c1	?	.	0%	16µM*	-27%	?	2%	-7%	-3%	-2%
COc1cc(NS(=O)(=O)c2ccc(N)cc2)nc(OC)n1	-9%	35	0%	0%	-7%	.	.	.	.	.
CSC1=NS(=O)(=O)c2c(C)nn(C)c2S1	?	19	-40%	16µM*	-8%	30%	9%	-3%	40µM*	?
COc1cccc(CNS(=O)(=O)c2ccc(-c3cc(C(F)(F)F)on3)s2)c1	18%	65	.	.	.	.	.	.	.	.
Nc1nc(-c2cccc(F)c2)cs1	?	3	-2%	11µM*	19%	20%[10.4 µM]	-5%	5%	5%	13%
Cc1cc(Sc2nc(N)ncc2[N+](=O)[O-])ncn1	2.2µM*	-99*	-12%	18µM*	31%	-6%[10.4 µM]	?	1%	15%	0%
SMILES	Sm TGR block	HCMV antiviral	Pf growth 96h	Giardia FBPA inh-1	Pf growth 48h	Giardia growth	Mammalian tox	Giardia FBPA inh-2	Rabbit aldolase	GAPDH counter
O=C(CCCSc1ccc(Cl)cc1)Nc1ccccc1O	-10%	.	13%	4%	-13%	.	.	.	.	.
CCCCCC1CCC(C(=O)NCCN2CCOCC2)CC1 (centres undefined)	10%	-24	?	-1%	-10%	.	.	.	.	.
COC(=O)CC1C(=O)NCCN1C(=S)NC(=O)c1ccccc1[N+](=O)[O-] (centres undefined)	0%	1	52%	7.1µM*	11%	-36%	-12%	2%	2%	13%
O=c1[nH]c(=S)[nH]c(O)c1C(c1ccccn1)c1c(O)[nH]c(=S)[nH]c1=O	-29%	-33	?	16µM*	-20%	2%[10.4 µM]	13%	-2%	11%	-5%
S=c1[nH]nc(CCCc2n[nH]c(=S)o2)o1	0%	46	-3%	0.5µM*	-8%	15%[38.3 µM]	-10%	?	14%	-1%
O=C(O)c1cn(Cc2ccccc2)c2ccccc2c1=O	-21%	?	-24%	2%	-26%	.	.	.	.	.
O=C(NCCO)c1cccc(-c2cnc3cccnn23)c1	.	7	.	.	.	.	.	.	.	.
CCOc1ccc(C(=S)N2CCN(C)CC2)cc1	3%	12	?	18µM*	-1%[5.75 µM]	-24%	-8%	-5%	1%	1%
Cc1cccc(C)c1OCCCn1ccnc1	8%	-18	-13%	22µM*	?	9%	33%	7%	3%	17%
COc1ccc(N2CCN(C(=O)CSc3nnc(C)c(=O)[nH]3)CC2)cc1	?	21	?	13µM*	19%	-12%	8%	-8%	11%	6%
C=C1C(=O)[C@]23C[C@H]1CC[C@H]2[C@]1(C)[C@@H](O)CC[C@@](C)(C(=O)O)[C@H]1C[C@@H]3O	.	-6	.	.	.	.	.	.	.	.
CCOC(=O)CCCc1ccc(/C(C)=N/NC(N)=S)cc1	-25%	-23	?	6.3µM*	?	13%[38.3 µM]	-1%	10%	9%	-3%
N/C(=N\NS(=O)(=O)c1ccccc1C(F)(F)F)c1ccccn1	-6%	18	33%	18µM*	?	6%[10.4 µM]	7%	13%	11%	7%
